40 molecules from ChEMBL document CHEMBL3988442, “University of Dundee, Small-Polar-MMV Screening Library” (2021) can be followed below.

The first experiment concerns the target T1, Aspartate--tRNA(Asp/Asn) ligase (Mycobacterium tuberculosis (strain ATCC 25618 / H37Rv)) (UniProt P9WFW3). Also: in the data most compounds retested in dose-response had high values.
T1 sequence (whole entry): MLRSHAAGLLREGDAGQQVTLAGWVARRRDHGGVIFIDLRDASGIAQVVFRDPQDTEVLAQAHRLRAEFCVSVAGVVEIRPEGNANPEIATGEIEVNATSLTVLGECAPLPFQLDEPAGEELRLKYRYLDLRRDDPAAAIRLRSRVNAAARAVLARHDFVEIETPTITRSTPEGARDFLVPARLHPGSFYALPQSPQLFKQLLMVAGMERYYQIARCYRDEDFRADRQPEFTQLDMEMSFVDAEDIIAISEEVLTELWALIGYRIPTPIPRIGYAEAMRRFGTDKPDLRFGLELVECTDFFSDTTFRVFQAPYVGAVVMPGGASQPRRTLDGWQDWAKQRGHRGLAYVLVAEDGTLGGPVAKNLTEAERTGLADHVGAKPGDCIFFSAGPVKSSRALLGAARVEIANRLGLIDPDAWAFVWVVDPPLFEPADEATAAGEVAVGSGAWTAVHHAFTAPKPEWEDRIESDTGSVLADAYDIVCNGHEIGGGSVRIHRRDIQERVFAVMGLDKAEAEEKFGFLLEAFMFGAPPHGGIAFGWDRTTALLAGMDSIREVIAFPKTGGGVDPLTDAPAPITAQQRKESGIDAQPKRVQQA
The experiment can be described thus: Assay for Asp RNA synthetase-1 from Mycobacterium tuberculosis. The format is functional. On the set-up: scale not given: direction of the effect not stated beside the values. To be noted: 30 µM.
As to `Cc1cnn(CCC(=O)N2CCC(Nc3cccnn3)CC2)c1`, the Percent Effect turned out to be 1.38%.
Take `COCc1c(C(=O)NC2CCCC2)nnn1-c1ccc(C)cc1`: the Percent Effect is -4.96%.
Consider `CC(C)Cc1noc(CN2CCCC(Cn3cncn3)C2)n1` (stereo not given), for which the Percent Effect is -2.91%.
Take `CC(=O)c1ccc(C(=O)NCCCOC(C)c2ccccc2)s1` (stereo not given): the Percent Effect was -4.7%.
Turning to `Cc1cc(C)n(CCC(=O)N2CCC(c3nc(C(C)C)no3)CC2)n1`, the Percent Effect came out at 2.47%.
The same measure, in the same setting: then `Cc1ncsc1C(=O)NCc1cccs1`, with -1.72%; and `Cc1cnc(CNC(=O)NCc2cccnc2N(C)C)s1`, with -2.25%; and `CCn1c(N)nc2cc(C(=O)NCCc3ccccc3C)cnc21`, with 7.33%.
With `N#Cc1cccc(S(=O)(=O)NC(=O)COc2ccc3c(c2)CCC3)c1`, the Percent Effect is -0.478%.
In the case of `Cc1cc(C)n(CC2CCCN2C(=O)c2cccc3[nH]ncc23)n1` (stereo not given), the Percent Effect is -2.45%.
Turning to `CC(C)N1CCCC2(CCN(C(=O)CCCn3cncn3)C2)C1=O` (stereo not given), the Percent Effect was -0.717%.
As for `Cn1cnnc1S(=O)(=O)C1CCN(S(=O)(=O)c2c(Cl)cccc2Cl)CC1`, the Percent Effect was -0.575%.
As to `CCc1nnc2n1CCN(C(=O)c1ccc(-c3ccco3)nc1C)C2`, the Percent Effect was -3.2%.
On the same count and under the same terms, to `Cc1cc(OCC(=O)N2CCCC(c3noc(C)n3)C2)no1` (stereo not given) belongs -1.75%.
Still for that read-out and setting: to `COC(=O)c1cc(C(=O)N2CCCCCC2)n(-c2ccccc2)n1` belongs -0.856%; to `CC(=O)Nc1nc(C(=O)NCc2ccc(N3CCCCCC3)nc2)cs1`, 6.56%.
The same measure, in the same setting: then `CC(=O)N1[C@H](CN(C)C)C[C@@H]2CN(C(=O)c3cccc(F)c3)CC[C@@H]21`, with -0.523%; and `Cc1ccc(CN(Cc2c[nH]cn2)C2CC(C)(C)NC(C)(C)C2)o1`, with -1.68%; and `O=C(c1ccc[nH]1)N1CCCC2(CCN(c3ccsc3)C2=O)C1` (stereo not given), with 3.37%.
Take `O=C(NCc1cncc2c1CCN(Cc1cccs1)C2)C1CC1`: the Percent Effect was 7.52%.
Turning to `CC(C)n1ccnc1C1CCN(C(=O)c2cc[nH]n2)CC1`, the Percent Effect was -0.496%.
Same read-out and setting: to `O=C(CCSc1ccc(F)cc1)NS(=O)(=O)c1ccc2c(c1)OCCO2` belongs -0.411%.
Still for that read-out and setting: then `N#Cc1c(F)cccc1N1CCC(NS(=O)(=O)c2cccs2)CC1`, with 10.6%; and `c1cc2nc(C3CCN(CC4CC4)CC3)nn2cc1N1CCCC1`, with -1.69%; and `O=C(NCCOc1ccc2c(c1)OCO2)C1CC(=O)N(CC2CC2)C1` (stereo not given), with 4.55%.
The same measure, in the same setting: then `CCN(CC)Cc1cn2c(n1)CN(C(=O)c1cc(C)on1)CC2`, with 3.22%.
As to `COc1ccc2nnc(CCCC(=O)NCCC3=CCCCC3)n2n1`, the Percent Effect amounted to 0.319%.
On the same count and under the same terms, then `CC(=O)N(Cc1noc(C2CC2)n1)C1CCN(Cc2nccn2C)C1` (stereo not given), with -4.37%; and `CCS(=O)(=O)N1Cc2nccn2CC(COc2cccnc2)C1` (stereo not given), with -1.75%; and `CCCNC(=O)c1c(-n2cnnn2)sc2c1CCC2`, with 1.26%.
Same read-out and setting: then `CCOc1ccc(NC(=O)CN2CCN(c3nccn3C)CC2)cc1`, with -3.86%; and `COCCNC(=O)C[C@@H]1COC[C@H]2CN(C(=O)c3cnccn3)C[C@@H]12`, with -8.37%; and `O=C(c1cn(-c2cc(N3CCSCC3)ncn2)cn1)N1CCSCC1`, with -8.02%.
For `OC(CN1CCOCC1)CN1CCc2c(ncn2C2CC2)C1` (stereo not given), the Percent Effect is -8.33%.
Consider `O=C(NCCNc1ncccn1)C1CCN(c2ncccn2)CC1`, for which the Percent Effect is -0.874%.
Turning to `CCc1nnc2n1CCN(Cc1ccc3c(c1)OCCO3)C2`, the Percent Effect came to 4.98%.
As for `CCOCC(O)CN1CCN(C(=O)c2cccnc2OC)CC1` (stereo not given), the Percent Effect is -1%.
Same read-out and setting: to `N#Cc1ccc(OC2CCN(C(=O)c3ccc4c(c3)OCO4)CC2)nc1` belongs -8.83%; to `NC(=O)c1ccc(N2CCCCC2)c(NC(=O)c2cncc(Br)c2)c1`, 13.7%.
Take `CCc1noc(CN2CCCC2c2noc(C3CC3)n2)n1` (stereo not given): the Percent Effect is 0.459%.

In the next experiment the target is Shiga toxin 2 (Escherichia coli O157:H7) (UniProt P09385+P09386). The experiment can be described thus: E. coli 0.157:H7 Shiga Toxin SOP - stx2 screening assay. The format is functional. On the set-up: scale not given: direction of the effect not stated beside the values. To be noted: 30 µM.
For `Cc1cnn(CCC(=O)N2CCC(Nc3cccnn3)CC2)c1`, the Percent Effect stood at 16.1%.
Still for that read-out and setting: to `COCc1c(C(=O)NC2CCCC2)nnn1-c1ccc(C)cc1` belongs 10.2%; to `CC(C)Cc1noc(CN2CCCC(Cn3cncn3)C2)n1` (stereo not given), -14.7%; to `CC(=O)c1ccc(C(=O)NCCCOC(C)c2ccccc2)s1` (stereo not given), -71.8%.
Same read-out and setting: to `Cc1cc(C)n(CCC(=O)N2CCC(c3nc(C(C)C)no3)CC2)n1` belongs -18.2%.
The same measure, in the same setting: then `Cc1ncsc1C(=O)NCc1cccs1`, with 1.3%; and `Cc1cnc(CNC(=O)NCc2cccnc2N(C)C)s1`, with -0.447%; and `CCn1c(N)nc2cc(C(=O)NCCc3ccccc3C)cnc21`, with -69.2%.
Regarding `N#Cc1cccc(S(=O)(=O)NC(=O)COc2ccc3c(c2)CCC3)c1`, the Percent Effect stood at 8.82%.
On the same count and under the same terms, then `Cc1cc(C)n(CC2CCCN2C(=O)c2cccc3[nH]ncc23)n1` (stereo not given), with -17.6%.
With `CC(C)N1CCCC2(CCN(C(=O)CCCn3cncn3)C2)C1=O` (stereo not given), the Percent Effect was found to be 11.1%.
On the same count and under the same terms, then `Cn1cnnc1S(=O)(=O)C1CCN(S(=O)(=O)c2c(Cl)cccc2Cl)CC1`, with 0.759%.
As for `CCc1nnc2n1CCN(C(=O)c1ccc(-c3ccco3)nc1C)C2`, the Percent Effect is -27.7%.
On the same count and under the same terms, then `Cc1cc(OCC(=O)N2CCCC(c3noc(C)n3)C2)no1` (stereo not given), with -41.1%; and `COC(=O)c1cc(C(=O)N2CCCCCC2)n(-c2ccccc2)n1`, with 30.9%.
For the molecule `CC(=O)Nc1nc(C(=O)NCc2ccc(N3CCCCCC3)nc2)cs1`, the Percent Effect is -131%.
With `CC(=O)N1[C@H](CN(C)C)C[C@@H]2CN(C(=O)c3cccc(F)c3)CC[C@@H]21`, the Percent Effect was -3.85%.
The same measure, in the same setting: then `Cc1ccc(CN(Cc2c[nH]cn2)C2CC(C)(C)NC(C)(C)C2)o1`, with 7.12%; and `O=C(c1ccc[nH]1)N1CCCC2(CCN(c3ccsc3)C2=O)C1` (stereo not given), with 3.06%; and `O=C(NCc1cncc2c1CCN(Cc1cccs1)C2)C1CC1`, with -27.9%.
As for `CC(C)n1ccnc1C1CCN(C(=O)c2cc[nH]n2)CC1`, the Percent Effect amounted to 14.3%.
With `O=C(CCSc1ccc(F)cc1)NS(=O)(=O)c1ccc2c(c1)OCCO2`, the Percent Effect was -1.47%.
`N#Cc1c(F)cccc1N1CCC(NS(=O)(=O)c2cccs2)CC1`: the Percent Effect was -25.2%.
As to `c1cc2nc(C3CCN(CC4CC4)CC3)nn2cc1N1CCCC1`, the Percent Effect was -3.75%.
Still for that read-out and setting: to `O=C(NCCOc1ccc2c(c1)OCO2)C1CC(=O)N(CC2CC2)C1` (stereo not given) belongs 24.2%; to `CCN(CC)Cc1cn2c(n1)CN(C(=O)c1cc(C)on1)CC2`, 2.01%.
On the same count and under the same terms, to `COc1ccc2nnc(CCCC(=O)NCCC3=CCCCC3)n2n1` belongs -54.6%; to `CC(=O)N(Cc1noc(C2CC2)n1)C1CCN(Cc2nccn2C)C1` (stereo not given), 12.9%.
Same read-out and setting: to `CCS(=O)(=O)N1Cc2nccn2CC(COc2cccnc2)C1` (stereo not given) belongs -12.5%; to `CCCNC(=O)c1c(-n2cnnn2)sc2c1CCC2`, -42%; to `CCOc1ccc(NC(=O)CN2CCN(c3nccn3C)CC2)cc1`, -64.8%.
`COCCNC(=O)C[C@@H]1COC[C@H]2CN(C(=O)c3cnccn3)C[C@@H]12`: the Percent Effect was -20.7%.
The same measure, in the same setting: then `O=C(c1cn(-c2cc(N3CCSCC3)ncn2)cn1)N1CCSCC1`, with 1.44%; and `OC(CN1CCOCC1)CN1CCc2c(ncn2C2CC2)C1` (stereo not given), with -43.3%.
Still for that read-out and setting: then `O=C(NCCNc1ncccn1)C1CCN(c2ncccn2)CC1`, with 5.72%; and `CCc1nnc2n1CCN(Cc1ccc3c(c1)OCCO3)C2`, with 15.5%.
On the same count and under the same terms, then `CCOCC(O)CN1CCN(C(=O)c2cccnc2OC)CC1` (stereo not given), with 12.8%; and `N#Cc1ccc(OC2CCN(C(=O)c3ccc4c(c3)OCO4)CC2)nc1`, with -32.6%; and `NC(=O)c1ccc(N2CCCCC2)c(NC(=O)c2cncc(Br)c2)c1`, with -52.6%.
`CCc1noc(CN2CCCC2c2noc(C3CC3)n2)n1` (stereo not given): the Percent Effect worked out at 12.9%.
